HP1b binding inh: HP1-beta chromodomain-methylated histone interaction inhibition; P83916; AlphaScreen HP1-beta / biotin-H3K9me3 peptide binding; Potency, µM (doses to about 114 µM), actives largely listed as inhibitors; hit rate 0.56% among 390,000; AID 540317; also: nearly all actives have a fitted effect of over 70% in size
Target sequence (P83916 whole entry, looked up): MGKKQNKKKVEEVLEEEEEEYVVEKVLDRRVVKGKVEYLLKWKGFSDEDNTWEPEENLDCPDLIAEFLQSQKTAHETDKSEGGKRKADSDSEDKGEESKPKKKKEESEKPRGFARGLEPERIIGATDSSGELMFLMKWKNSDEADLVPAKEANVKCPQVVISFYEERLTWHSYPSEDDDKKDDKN
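Compound inhibition of the preformed complex between 50 nM HP1-beta and 50 nM biotinylated H3K9me3 peptide was read by AlphaScreen. Buffer was PBS pH 7.4 with 0.01% Tween-20. Incubations ran 30 min at room temperature, with 10 ug/mL donor/acceptor beads.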
JMJD2A Tudor: blocks the human JMJD2A Tudor domain | Potency, µM (titrated, usually from 114 µM), most hits filed as inhibitors | AlphaScreen JMJD2A-Tudor / H3K4me3 peptide binding | AID 504339 | hit rate 4.4% among 390,000; also: nearly all actives have a fitted effect of over 50% in size
BAZ2B inh: inhibitors of human BAZ2B bromodomain. AlphaScreen BAZ2B-H3K14Ac peptide displacement. Potency, µM (highest dose often 114 µM), most hits filed as inhibitors. hit rate 4.4% among 360,000. AID 504333; also: nearly all actives have a fitted effect of over 60% in size
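Multi-concentration screen (max 110 uM) measuring displacement of acetylated histone H3 peptide from BAZ2B by AlphaScreen, using 50 nM protein, 50 nM peptide and 10 ug/mL streptavidin donor plus Ni-chelate acceptor beads.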
L3MBTL1 inh: inhibitors of human L3MBTL1; Q9Y468; Potency, µM (highest dose often 57.1 µM), hits mostly inhibitors; AlphaScreen L3MBTL1–H3K9me1 peptide binding; hit rate 0.66% among 230,000; also: nearly all actives have a fitted effect of over 60% in size
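AlphaScreen assay: L3MBTL1 (50 nM final) was preincubated 30 min at room temperature with biotinylated H3(1-15)K9me1 peptide (75 nM final), then 30 min with library compounds; streptavidin donor and nickel chelate acceptor beads (10 ug/mL final) added, 30 min dark.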
Sfp PPTase inh: inhibitors of Bacillus subtilis Sfp phosphopantetheinyl transferase; hit rate 3.5% among 310,000; Q9F4F7; Biochemical Sfp PPTase activity, qHTS; Potency, µM, most hits filed as inhibitors;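 also: the enzyme is Sfp with the accession as filed and its product quenches rhodamine fluorescence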
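Buffer: 50 mM Hepes-Na pH 7.6, 10 mM MgCl2, 0.01% Nonidet P-40, 0.01% BSA. Enzyme 15 nM, pre-exposed to compound 15 min; substrates then added and fluorescence change tracked over 30 min.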
G9a block: inhibitors of human histone lysine methyltransferase G9a; Potency, µM (highest dose often 102 µM), hits mostly inhibitors; Q96KQ7; hit rate 8.8% among 350,000; G9a H3K9 monomethylation, AlphaScreen, 2 h; also: nearly all actives have a fitted effect of over 75% in size
Target sequence (Q96KQ7 913-1193 limits assumed): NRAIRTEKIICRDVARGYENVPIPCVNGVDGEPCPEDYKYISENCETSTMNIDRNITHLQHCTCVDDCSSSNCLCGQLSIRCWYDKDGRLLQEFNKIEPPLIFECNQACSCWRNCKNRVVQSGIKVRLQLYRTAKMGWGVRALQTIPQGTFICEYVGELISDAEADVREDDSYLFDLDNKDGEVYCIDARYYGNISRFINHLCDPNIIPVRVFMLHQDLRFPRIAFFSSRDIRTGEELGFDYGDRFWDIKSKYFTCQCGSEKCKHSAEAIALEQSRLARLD
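Compounds were preincubated with 20 nM G9a for 15 min, after which biotinylated H3K9 peptide (500 nM) and SAM (20 uM) started a 2 h room-temperature reaction. Monomethylated product was quantified by antibody-based AlphaScreen chemiluminescence.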
Each line names hits and unclear results; the compound was inactive in the other large screens. In the library only some 12% were active in any assay of this set; here they are far more common. Calls follow the shape of the dose curve; as a rule, active = well fitted curve in the direction sought with a large enough effect; inconclusive = small, poorly fitted or top-dose-only effect, or another doubt; inactive = no such curve, though single readings can be large; an effect the other way counts as inactive or inconclusive.

CCCCn1c(CCC)nc([N+](=O)[O-])c1Sc1ccc(Cl)cn1	G9a block 14µM
COc1ccc(NC(=O)CCc2c(C)nc3c(-c4ccc(F)cc4)c(C)nn3c2C)c(OC)c1	none (no result: L3MBTL1 inh, Sfp PPTase inh)
O=C(NC(NC(=S)Nc1ccc(F)c([N+](=O)[O-])c1)C(Cl)(Cl)Cl)C(c1ccccc1)c1ccccc1 (configuration not stated)	none (no result: HP1b binding inh, JMJD2A Tudor, BAZ2B inh, L3MBTL1 inh, G9a block)
C=CCSC1=C(C#N)C(c2cccc(OC)c2)CC(=O)N1 (configuration not stated)	Sfp PPTase inh 35.5µM, G9a block 44.7µM
O=[N+]([O-])c1ccc(S(=O)(=O)N2CCN(Cc3ccco3)CC2)cc1	HP1b binding inh 22µM, JMJD2A Tudor 8.9µM, BAZ2B inh 20µM, Sfp PPTase inh 56µM, G9a block inconclusive (no result: L3MBTL1 inh)
O=C(O)C(Cc1c[nH]c2ccccc12)NS(=O)(=O)c1ccc2ccccc2c1 (configuration not stated)	none
COc1ccc(CCNc2nc3ccccc3n3nnnc23)cc1OC	none (no result: L3MBTL1 inh)
CC(C)CC(=O)NCc1ccc2[nH]c3c(c2c1)CCCC3	G9a block 40µM (no result: BAZ2B inh, L3MBTL1 inh)
Cc1ccc(-n2nc3c(c2NC(=O)c2c(-c4ccccc4Cl)noc2C)CSC3)cc1	G9a block 45µM
CCOc1ccc(Cl)cc1CN1CCOCC1	none (no result: L3MBTL1 inh)
CCOc1cc(N2CCOCC2)c(OCC)cc1NC(=O)Cc1ccc(OC)c(OC)c1	JMJD2A Tudor inconclusive, BAZ2B inh inconclusive, G9a block 50.1µM
COc1cccc(OC)c1OCc1cc(C2C3CCCC=C3C(C#N)=C(N)C2(C#N)C#N)c(C)cc1C (configuration not stated)	JMJD2A Tudor inconclusive, BAZ2B inh inconclusive, Sfp PPTase inh 56µM (no result: G9a block)
CCCCCC/C=C/c1ccc(C2C3C=CCC(C)C3C(=O)N2Cc2ccccc2)c(F)c1 (configuration not stated)	none (no result: BAZ2B inh, L3MBTL1 inh, G9a block)
COC(=O)C[C@H]1c2ccccc2C2=C(C[C@@H](C)[C@H]3C(=O)N(c4ccccc4)C(=O)[C@@H]23)N1C(=O)OC	none (no result: HP1b binding inh, JMJD2A Tudor, BAZ2B inh, L3MBTL1 inh, G9a block)
CC(C)CCNC(=O)C12CN(Cc3ccccc3)CC1C(c1ccc([N+](=O)[O-])cc1)=NO2 (configuration not stated)	JMJD2A Tudor inconclusive, BAZ2B inh inconclusive, Sfp PPTase inh 14.1µM, G9a block inconclusive
CCOC(=O)CSC1=C(C#N)C(c2ccc(Cl)cc2)C(C(=O)OC)C(=O)N1 (configuration not stated)	Sfp PPTase inh inconclusive, G9a block inconclusive (no result: L3MBTL1 inh)
Cc1noc(C)c1CSCC(=O)Nc1nc2c(F)cc(F)cc2s1	JMJD2A Tudor 45µM, BAZ2B inh 50µM, L3MBTL1 inh inconclusive, G9a block inconclusive (no result: Sfp PPTase inh)
Cc1ccc(/C(O)=C2\C(=O)C(=O)N(Cc3cccnc3)C2c2ccccc2[N+](=O)[O-])cc1 (configuration not stated)	Sfp PPTase inh inconclusive, G9a block 56µM
COc1ccccc1NC(=O)CCC(=O)Nc1ccccc1OC	none
Cc1ccc(SCC(=O)c2ccc(CC(=O)O)s2)cc1	JMJD2A Tudor inconclusive, BAZ2B inh 50µM, L3MBTL1 inh inconclusive (no result: G9a block)
Cc1cccc(Nc2ccc([N+](=O)[O-])cc2C(=O)O)c1	JMJD2A Tudor inconclusive, BAZ2B inh 50.1µM, G9a block 1.41µM
NS(=O)(=O)c1ccc(CCNc2nc3c(-c4cccc(F)c4)nnn3c3ccc(Cl)cc23)cc1	BAZ2B inh inconclusive (no result: L3MBTL1 inh, Sfp PPTase inh)
COc1cc2nc(NCCc3ccccc3)n3nc(-c4cccnc4)nc3c2cc1OC	BAZ2B inh inconclusive (no result: L3MBTL1 inh, Sfp PPTase inh)
Fc1ccc(N/N=C/c2cccnc2)c(F)c1	G9a block 31.6µM
COc1ccc(NC(=O)CCS(=O)(=O)c2ccc(Br)s2)cc1	BAZ2B inh inconclusive, G9a block 18µM (no result: L3MBTL1 inh)
COCCNC(=O)CN(Cc1ccc2c(c1)OCO2)C(=O)CCC(=O)Nc1nccs1	JMJD2A Tudor 28.2µM
Cc1cc(-c2ccc(C)c(S(=O)(=O)NCCCN3CCN(c4ccccc4)CC3)c2)on1	JMJD2A Tudor inconclusive, BAZ2B inh inconclusive, G9a block 70.8µM (no result: L3MBTL1 inh)
O=C1c2ccccc2-c2onc3ccc(NCc4ccco4)c1c23	JMJD2A Tudor inconclusive
CC(=O)/C(=N/Nc1ccccc1[N+](=O)[O-])N1CCCc2ccccc21	HP1b binding inh 7.94µM, JMJD2A Tudor 11.2µM, BAZ2B inh 5.62µM, L3MBTL1 inh inconclusive, G9a block 5.01µM
COC(=O)CSC1=C(C#N)C(c2ccc(Cl)cc2)C(C(=O)OC)C(=O)N1 (configuration not stated)	G9a block 44.7µM
c1coc(CNC2CCCCCCC2)c1	JMJD2A Tudor 50.1µM, BAZ2B inh 89.1µM, G9a block 20µM
CC(C)c1ccc(-c2noc(SCC(=O)N3CCN(c4ccccc4F)CC3)n2)cc1	none (no result: L3MBTL1 inh, Sfp PPTase inh)
CN(C(=O)COC(=O)CSc1ccc([N+](=O)[O-])cc1)C1CCS(=O)(=O)C1 (configuration not stated)	G9a block 50µM (no result: Sfp PPTase inh)
COc1cc([N+](=O)[O-])ccc1NC(=S)NNC(=O)c1ccc2c(c1)OCO2	HP1b binding inh inconclusive, JMJD2A Tudor 50µM, BAZ2B inh inconclusive, G9a block 8.9µM (no result: L3MBTL1 inh)
O=C(NC(=S)Nc1ccc(-c2ccc(CO)o2)cc1)c1cccs1	Sfp PPTase inh 8.9µM, G9a block inconclusive (no result: BAZ2B inh, L3MBTL1 inh)
CN(C)c1ccc(C2C3C(=O)NC(=O)C3ON2c2ccc(Cl)cc2)cc1 (configuration not stated)	JMJD2A Tudor 56µM, BAZ2B inh 50µM, L3MBTL1 inh inconclusive, G9a block inconclusive
CCN(CC)S(=O)(=O)c1ccc2c(c1)c(=O)c(C(=O)N1CCN(c3ccc(OC)cc3)CC1)cn2C	G9a block inconclusive (no result: BAZ2B inh, L3MBTL1 inh, Sfp PPTase inh)
S=C(NCc1ccccc1)C(=S)NCc1ccccc1	HP1b binding inh inconclusive, JMJD2A Tudor 35µM (no result: BAZ2B inh, L3MBTL1 inh, Sfp PPTase inh, G9a block)
Cc1cc(C)c(NC(=O)CSCc2c(C)noc2C)c(Cl)c1	G9a block 40µM (no result: Sfp PPTase inh)

Bioassay records: PubChem BioAssay, National Center for Advancing Translational Sciences (NCATS)
